# In all, about 33,000 sequences were measured (“E-score (-0.5 to 0.5)”: median about -0.012, highest 2% from about 0.27 on). The sample holds the highest values, similar sequences and a random draw of the others, so the mix is not that of the screen.
# Target: T1, Vhr1 (UniProt P40522)
# T1 sequence: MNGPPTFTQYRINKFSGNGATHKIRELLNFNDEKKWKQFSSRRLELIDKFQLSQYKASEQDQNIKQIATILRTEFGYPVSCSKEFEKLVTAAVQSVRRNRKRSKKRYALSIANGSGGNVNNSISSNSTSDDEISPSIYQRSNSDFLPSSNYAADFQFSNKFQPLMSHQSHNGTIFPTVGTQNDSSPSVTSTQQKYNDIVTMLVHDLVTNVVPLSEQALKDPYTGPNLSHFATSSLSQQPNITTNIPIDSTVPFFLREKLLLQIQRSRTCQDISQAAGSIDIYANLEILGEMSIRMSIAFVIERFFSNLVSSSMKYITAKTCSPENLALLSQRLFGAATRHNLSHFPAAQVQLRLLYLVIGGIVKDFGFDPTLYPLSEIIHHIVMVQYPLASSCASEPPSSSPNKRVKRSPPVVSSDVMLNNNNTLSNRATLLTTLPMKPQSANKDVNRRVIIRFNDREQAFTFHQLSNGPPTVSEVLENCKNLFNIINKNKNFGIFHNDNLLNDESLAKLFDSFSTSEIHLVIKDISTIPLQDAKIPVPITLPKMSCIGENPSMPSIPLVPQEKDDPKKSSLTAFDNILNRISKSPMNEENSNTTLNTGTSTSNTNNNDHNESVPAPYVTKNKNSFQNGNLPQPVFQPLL
# Experiment: PBM E-score (8-mer binding enrichment) (E-score (-0.5 to 0.5)); higher = stronger / more preferred TF binding
# Conditions: protein concentration: 200 nM; construct: GST-full length
# Procedure, shortened: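 E-scores (a modified Wilcoxon-Mann-Whitney statistic) were assigned by the Universal PBM Analysis Suite to every ungapped eight-base word pooled with its reverse complement. The input came from universal all-10-mer Agilent arrays made double-stranded by primer extension and probed with GST-tagged yeast transcription factors at about 100-200 nM. Fluorescent anti-GST detected bound protein, and masliner normalised the scans.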
row,Sequence,PBM E-score
1,AGAGCCTC,-0.228
2,AGGCAAAG,-0.192
3,CTAGTCGC,0.0967
4,GCTGAATA,0.00091
5,AGGCTACA,0.0844
6,GTAACCAA,0.103
7,ATGTGGTG,0.227
8,GGAATCAA,0.154
9,ATGGCTTC,0.00791
10,ATGCAGTG,0.276
11,CCATCGAG,0.0908
12,CATGTAGA,0.00603
13,ACTCCACG,-0.104
14,CCACCTCG,-0.085
15,CCTCACAG,0.0151
16,CAGTCATC,0.419
17,TGAATCCA,0.185
18,ATGCCAGG,0.0307
19,ACAAGAGT,0.108
20,GGATTCAA,-0.0312
21,CTACTGAA,0.132
22,AGGTTGAA,-0.127
23,AGTCATTC,0.384
24,CGAGCTCG,0.307
25,TATGGAGA,-0.137

row,Sequence,PBM E-score
1,ACTACACG,0.221
2,ATGTCAGC,0.072
3,CCATTGGG,-0.18
4,GCACCGCA,0.0151
5,AGCAGCGG,0.0635
6,GATAATGC,0.114
7,CCACCTGG,-0.0837
8,ATCTGATA,0.0202
9,AGTCACAA,0.391
10,AGGTCATA,0.0299
11,ATTGCCCA,-0.113
12,CTATGGCA,-0.132
13,GCGGGTCC,-0.00354
14,AAGTTGTG,-0.00706
15,GCCCAGAC,-0.15
16,AACTCGCA,-0.0141
17,ATAATCAC,0.308
18,CAGCGAGC,0.135
19,CGATCCCG,0.0117
20,ACGAGTCG,0.322
21,ACCGGACG,0.283
22,AGTCATAG,0.407
23,ATCGACGG,0.0804
24,TGGTCCAA,-0.0804
25,AATCACTC,0.115

row,Sequence,PBM E-score
1,GAGACTCC,0.286
2,GCAGATTA,0.0608
3,GGGCGTGA,0.297
4,ATGGTCGA,-0.0168
5,ATTATTGA,0.036
6,GTACACAC,0.261
7,GATCATAC,0.114
8,ATAGTCAG,0.333
9,CCTGATTA,0.158
10,AGTGTGAC,0.209
11,GCTAAACA,-0.0852
12,AGCCATGG,0.281
13,ACGACTAT,0.195
14,ACACACGG,0.155
15,AAGAGTCA,0.422
16,CGTTTTTC,-0.141
17,CCCCACCC,0.36
18,GAATCAAA,-0.0259
19,TACTCCTA,0.123
20,AGGACTCA,0.376
21,GACCACGC,0.148
22,CGCCCGAA,-0.0969
23,ACCGTTCA,-0.0238
24,CAATTCTG,-0.077
25,CCGGCCGA,0.031

row,Sequence,PBM E-score
1,CTGGACCC,-0.213
2,CAACCCGG,-0.116
3,ATCAGAAC,0.0119
4,GAGGGCAC,-0.205
5,CCGCAGTA,0.0424
6,CGCGCGAC,0.162
7,ACGATGCT,0.0556
8,ACCTCGCA,-0.0858
9,GACTATAC,0.322
10,CATGTTCG,0.0242
11,ACCCGATG,0.137
12,CGACTAAC,0.303
13,AAGTCACC,0.301
14,AAATGGAC,-0.0108
15,AAATAATT,0.0111
16,ATTTACAA,-0.101
17,CGACTCCC,0.321
18,CGCCAAGA,-0.0615
19,CGATGGGA,-0.0641
20,GTGCGAAC,-0.037
21,CGAACTAG,-0.0301
22,CTAGCGAC,-0.00899
23,AGTCACTC,0.428
24,CGACTACA,0.272
25,GACAGACA,0.294

row,Sequence,PBM E-score
1,GGGCTTAC,-0.00595
2,AGGTGACG,-0.0476
3,CAGATTAG,-0.0795
4,CTGATTAA,0.191
5,AAAAAAGC,-0.19
6,ACTATAGC,0.00988
7,GGAATGCA,0.0844
8,GAAATTTA,-0.157
9,GCATCACC,-0.0259
10,CCTTTGCC,-0.17
11,CATATCGA,0.292
12,ACACACGC,0.183
13,GGACTCCC,0.0918
14,AGACTAAA,0.0442
15,ATGTGTGC,0.12
16,CACCCTCC,0.276
17,CATGACAA,0.0092
18,ACACACCC,0.198
19,CAGCGCAC,-0.152
20,ACCGCCCG,-0.058
21,CTCACGCA,0.29
22,TAGAGTGA,-0.0169
23,TAACAGAA,-0.069
24,GCGCGCGC,0.379
25,AACGAGCA,-0.0591

row,Sequence,PBM E-score
1,AAGAATCA,0.222
2,CTTCATGA,0.145
3,CTCTAGCC,-0.167
4,AGTCGCGC,0.374
5,AACCTCTC,-0.172
6,TAGCACAA,-0.0198
7,CGAGAGCG,-0.118
8,CGGAATCA,0.412
9,CTGGGTGA,0.275
10,AACTCAGC,-0.023
11,ACCGACTG,0.177
12,AGGTTCAA,0.0239
13,AGGAGTTG,-0.00747
14,CCCTAGCC,-0.184
15,GCGCTCAC,0.0509
16,AGTGCACA,0.0902
17,CCGAATGA,0.166
18,TCAGTCAA,0.114
19,GAGTCCGA,0.308
20,ACACTATC,0.151
21,CAATCAGA,-0.0178
22,TATTCAGA,0.178
23,GATTTCCA,0.0482
24,AACTCAGA,0.0696
25,CTAGTGGA,-0.162

row,Sequence,PBM E-score
1,CTATATCC,-0.00727
2,CACAGACG,0.104
3,CCGCAGTC,0.274
4,CCCGACTC,0.426
5,ACAAGTCA,0.174
6,CGGCGGGC,0.221
7,GTTTCCTA,-0.206
8,ACTGACTC,0.421
9,CGTGGTGA,-0.158
10,AGCATCAG,0.0568
11,CGTAGTCA,0.372
12,ACTCAATC,0.293
13,GCAATTCC,-0.163
14,AGCTGACC,0.116
15,GATACACC,0.197
16,CCCGCCCG,0.259
17,CATCCATC,0.0866
18,ATGAATCG,0.214
19,CCTCGGAG,0.00615
20,ATTGAGAC,0.18
21,CATGGGAC,0.02
22,CTTATACC,-0.0429
